# About 410 targets per protein were measured; listed, in parts, are those with the strongest signals and a random draw of the rest.
# Assays:
# Experiment in all cases: glycan array binding signal (z-score within array); higher = stronger binding
# Details in all cases: glycan notation: IUPAC condensed, linker removed
# [1] = target: Fuc(a1-2)Gal(b1-3)GlcNAc(b1-2)Man(a1-3)[Fuc(a1-2)Gal(b1-3)GlcNAc(b1-2)Man(a1-6)]Man(b1-4)GlcNAc(b1-4)GlcNAc
# Outline: (§1)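 The binding signal is a Z-score computed within each array. Data were drawn from 3228 arrays in the Consortium for Functional Glycomics database, restricted to those with a known protein sequence. Scores were averaged over arrays of the same protein sequence at different concentrations or buffers, and over linkers, and negative values can be taken as non-binding.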
# [2] = target: Fuc(a1-2)Gal(b1-3)GlcNAc(b1-3)GalNAc
# Outline: as §1
# [3] = target: Fuc(a1-2)Gal(b1-4)GlcNAc6S
# Outline: as §1
# [4] = target: Fuc(a1-2)Gal(b1-4)[Fuc(a1-3)]GlcNAc
# Outline: as §1
# [5] = target: Fuc(a1-2)Gal(b1-4)[Fuc(a1-3)]GlcNAc(b1-2)[Fuc(a1-2)Gal(b1-4)[Fuc(a1-3)]GlcNAc(b1-4)]Man(a1-3)[Fuc(a1-2)Gal(b1-4)[Fuc(a1-3)]GlcNAc(b1-2)Man(a1-6)]Man(b1-4)GlcNAc(b1-4)GlcNAc
# Outline: as §1
# [6] = target: Fuc(a1-2)[Gal(a1-3)]Gal(b1-3)GlcNAc
# Outline: as §1
# [7] = target: Fuc(a1-2)[Gal(a1-3)]Gal(b1-4)GlcNAc(b1-2)Man(a1-3)[Fuc(a1-2)[Gal(a1-3)]Gal(b1-4)GlcNAc(b1-2)Man(a1-6)]Man(b1-4)GlcNAc(b1-4)GlcNAc
# Outline: as §1
# [8] = target: Fuc(a1-2)[GalNAc(a1-3)]Gal(b1-4)Glc
# Outline: as §1
# [9] = target: Fuc(a1-2)[GalNAc(a1-3)]Gal(b1-4)GlcNAc(b1-3)GalNAc
# Outline: as §1
# [10] = target: Fuc(a1-3)[Gal(b1-4)]GlcNAc(b1-2)Man(a1-3)[Fuc(a1-3)[Gal(b1-4)]GlcNAc(b1-2)Man(a1-6)]Man(b1-4)GlcNAc(b1-4)[Fuc(a1-6)]GlcNAc
# Outline: as §1
# [11] = target: Gal(a1-3)Gal(b1-3)GlcNAc(b1-3)GalNAc
# Outline: as §1
# [12] = target: Gal(b1-3)GlcNAc(a1-3)Gal(b1-4)GlcNAc
# Outline: as §1
# [13] = target: Gal(b1-3)GlcNAc(b1-3)Gal(b1-4)[Fuc(a1-3)]GlcNAc
# Outline: as §1
# [14] = target: Gal(b1-3)GlcNAc(b1-3)Gal(b1-4)[Fuc(a1-3)]GlcNAc(b1-6)[Gal(b1-3)GlcNAc(b1-3)]Gal(b1-4)Glc
# Outline: as §1
# [15] = target: Gal(b1-3)GlcNAc(b1-3)GalNAc
# Outline: as §1
# [16] = target: Gal(b1-4)GlcNAc(b1-3)Gal(b1-3)GlcNAc
# Outline: as §1
# [17] = target: Gal(b1-4)GlcNAc(b1-3)Gal(b1-4)GlcNAc(b1-2)[Gal(b1-4)GlcNAc(b1-3)Gal(b1-4)GlcNAc(b1-6)]Man(a1-6)[Gal(b1-4)GlcNAc(b1-3)Gal(b1-4)GlcNAc(b1-2)Man(a1-3)]Man(b1-4)GlcNAc(b1-4)[Fuc(a1-6)]GlcNAc
# Outline: as §1
# [18] = target: Gal(b1-4)GlcNAc(b1-3)Gal(b1-4)GlcNAc(b1-3)Gal(b1-4)GlcNAc(b1-3)Gal(b1-4)GlcNAc(b1-3)Gal(b1-4)GlcNAc(b1-2)Man(a1-3)[Gal(b1-4)GlcNAc(b1-3)Gal(b1-4)GlcNAc(b1-3)Gal(b1-4)GlcNAc(b1-3)Gal(b1-4)GlcNAc(b1-3)Gal(b1-4)GlcNAc(b1-2)Man(a1-6)]Man(b1-4)GlcNAc(b1-4)GlcNAc
# Outline: as §1
# [19] = target: Gal(b1-4)GlcNAc(b1-3)Gal(b1-4)GlcNAc(b1-6)[Gal(b1-3)]GalNAc
# Outline: as §1
# [20] = target: Gal(b1-4)GlcNAc(b1-6)[Gal(b1-4)GlcNAc(b1-3)]GalNAc
# Outline: as §1
# Gal3S(b1-3)GlcNAc = target: Gal3S(b1-3)GlcNAc
# Outline: as §1
# Gal3S(b1-4)Glc6S = target: Gal3S(b1-4)Glc6S
# Outline: as §1
# Gal6S(b1-4)Glc6S = target: Gal6S(b1-4)Glc6S
# Outline: as §1
# [21] = target: GalNAc(b1-3)Gal(a1-4)Gal(b1-4)GlcNAc
# Outline: as §1
# GalNAc(b1-3)GlcNAc = target: GalNAc(b1-3)GlcNAc
# Outline: as §1
# [22] = target: GalNAc3S(b1-4)[Fuc(a1-3)]GlcNAc
# Outline: as §1
binder,measurement,setting,value
Clec39 (Caenorhabditis elegans) (protein) MTSFYDNSSSSSKPVPLKTSRAQKIQILIFDNWKLILYGAISTLILVLAIMFSTLFFALPAANCDENSEPTKYYTTNAEITTTITTTNQKTTSTASSHLTTISSSATQIYSESSSSSTSQSTFTQSPPEISTTTIAPSDFSCQHGFTLVNNKCWKLVTSNQARPDADKICNGYGGATLFSIKSEQDNRAMIHFVKGQDIDFLWSGLLCSAGEPISCIWDIENGSTANYSNFADGFPNIVYGNCVYFITSGDEAGQWGNEQCGQVMNFVCELPATFQGKDGCKNNYEKSCYLRFDLNLTVPQAQNFCLEKCANLVSIHSANEVRFIMTIYDFIGEILIGALAPAQDFIYWLDGTPANYNNLKFFYNSTCVHMTVAPGMQNVGKWFTRFCTETGKFLCKRSIKNSCT,glycan array binding signal (z-score),[1],2.06
same,glycan array binding signal (z-score),[2],1.86
same,glycan array binding signal (z-score),[3],-0.018
same,glycan array binding signal (z-score),[4],0.187
same,glycan array binding signal (z-score),[5],3.52
same,glycan array binding signal (z-score),[6],-0.274
same,glycan array binding signal (z-score),[7],3.03
same,glycan array binding signal (z-score),[8],2.18
same,glycan array binding signal (z-score),[9],-0.527
same,glycan array binding signal (z-score),[10],4.38
same,glycan array binding signal (z-score),[11],-0.178
same,glycan array binding signal (z-score),[12],-0.68
same,glycan array binding signal (z-score),[13],-0.715
same,glycan array binding signal (z-score),[14],0.976
same,glycan array binding signal (z-score),[15],-0.666
same,glycan array binding signal (z-score),[16],-0.657
same,glycan array binding signal (z-score),[17],0.173
same,glycan array binding signal (z-score),[18],3.63
same,glycan array binding signal (z-score),[19],0.593
same,glycan array binding signal (z-score),[20],5.43
same,glycan array binding signal (z-score),Gal3S(b1-3)GlcNAc,-0.524
same,glycan array binding signal (z-score),Gal3S(b1-4)Glc6S,0.293
same,glycan array binding signal (z-score),Gal6S(b1-4)Glc6S,2
same,glycan array binding signal (z-score),[21],1.49
same,glycan array binding signal (z-score),GalNAc(b1-3)GlcNAc,-0.927
same,glycan array binding signal (z-score),[22],1.07

# Reference: the supplement of paper PMC8728848
